Compound activity from PubChem BioAssay.
This is a sample that favours compounds with a hit; in the whole collection about 6% have one here.
D1 antag: antagonists of human D1 dopamine receptor | P21728 | HEK293 TREx D1 cells, calcium flux, dopamine EC80; hits give low values | activity change, negative = inhibition, % at 10 µM | 360,000 compounds, 3.2% hits | AID 504652; in the data active = activity change below about -30%; note: % is set by controls: 0 for no effect and ±100 for the full control effect
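Cells carrying a force-coupled, tetracycline-inducible human D1 receptor report calcium flux. Each well gets a 10 s baseline, compound with 180 s monitoring, then an EC80 dopamine stimulus with a second 180 s kinetic read.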
DRD3 antagonist: blocks the human D3 dopamine receptor | P35462 | D3R cells, DiscoveRx beta-arrestin luminescence, antagonist mode; hits give low values | max response, negative = inhibition, % | 360,000 compounds, 2.5% hits | AID 652054; in the data active = max response below about -50%; inconclusive = no clear call, values can overlap the other calls; note: % is set by controls: 0 for no effect and ±100 for the full control effect
Target sequence (P35462 whole entry, looked up): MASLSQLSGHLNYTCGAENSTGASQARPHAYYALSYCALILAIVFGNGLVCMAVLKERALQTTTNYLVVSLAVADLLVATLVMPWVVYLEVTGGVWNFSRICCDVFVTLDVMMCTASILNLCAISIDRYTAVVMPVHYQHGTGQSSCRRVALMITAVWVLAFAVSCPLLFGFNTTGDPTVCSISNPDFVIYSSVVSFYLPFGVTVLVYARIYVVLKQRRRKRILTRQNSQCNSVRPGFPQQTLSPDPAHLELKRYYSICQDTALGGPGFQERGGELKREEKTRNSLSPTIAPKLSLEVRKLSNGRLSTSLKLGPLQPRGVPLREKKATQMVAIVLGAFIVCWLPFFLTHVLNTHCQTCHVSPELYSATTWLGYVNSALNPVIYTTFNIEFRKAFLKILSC
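Cells plated overnight at 1500 cells/well, then exposed to library compounds with dopamine controls for 90 minutes at 37 degrees C. DiscoveRx reagent added for 30–60 minutes at room temperature; luminescence read, quantitative HTS format.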
D1 ag: agonists of human D1 dopamine receptor. HEK293 T-REx D1 cells, calcium flux, agonist mode. 360,000 compounds, 1% hits. P21728. activation, % at 2 µM; in the data active = activation above about 30%; note: 0% is about no effect
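Agonism was scored from calcium flux recorded over 180 s (1 read/s) after pintool compound addition, following a 10-cycle baseline. Cells were inducible force-coupled HEK293 TREx D1, plated overnight at 30 C and loaded with no-wash calcium dye.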
DRD3 agonist: activates the human D3 dopamine receptor; P35462; D3R DiscoveRx beta-arrestin cells, luminescence, 90 min; max activation, %; 410,000 compounds, 0.58% hits; AID 652048; in the data active = max activation above about 30%; note: 0% is about no effect
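Agonist-mode cell screen: cells plated at 1500/well and incubated overnight at 37 °C, then exposed to library compounds for 90 min at 37 °C. Detection reagent was added for 30–60 min at room temperature, and luminescence was read.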
D1 PAM: potentiators of human D1 dopamine receptor. 360,000 compounds, 0.036% hits. potentiation, % at 10 µM. HEK293 TREx D1 cells, calcium flux, dopamine EC20 potentiation. AID 504651. P21728; in the data active = potentiation above about 30%; note: 0% is about no effect
An asterisk follows results filed as active; ? = inconclusive; nt = no result shown.

SMILES	D1 antag	DRD3 antagonist	D1 ag	DRD3 agonist	D1 PAM
C=CCOc1ccccc1CN1CCC(Cc2ccccc2)CC1	-9.2	-52.4*	1.4	-10.2	-9.2
C/C(=N\NC(=S)NCc1ccccc1)c1ccccc1	13.8	-28.1	0.9	-3.1	-0.1
CN(C)CCC1Sc2ccccc2Oc2ccccc21 (centres undefined)	0.4	-64.3*	27.8	-0.4	-6.0
COC(=O)c1ccccc1NC(=O)CSc1nc2nc(C)cc(C)n2n1	-2.6	nt	-0.7	5.7	-2.9
Cc1cccc(NS(=O)(=O)c2ccc(C(=O)NCC3CCCO3)cc2)c1C (centres undefined)	-15.5	19.8	13.9	0.8	-7.4
Cc1cc(C)c(OCCOCCN2CCN(C)CC2)c(Cl)c1	-7.4	?	-2.3	-7.6	0.0
O=C(c1ccc(Cl)cc1)c1cn(Cc2ccccc2)c2cc3c(cc2c1=O)OCCO3	-7.0	nt	13.6	-8.1	-4.5
CC(=O)N1CCCc2cc(S(=O)(=O)N3CCC(C(=O)Nc4cccc(Cl)c4C)CC3)ccc21	-11.8	nt	-0.5	4.3	-5.5
Cc1ccc(C(=O)NC2=NC(c3ccc(C)cc3)CC(=O)N2)cc1 (centres undefined)	-7.3	nt	0.6	-11.8	2.1
CN(C(=O)COc1ccccc1C(=O)NCCOc1ccccc1)c1ccccc1	-9.8	12.3	-0.1	30.1*	2.5
CC1CC(C)CN(C(=S)Nc2ccc(OC(F)F)cc2)C1 (centres undefined)	-17.5	19.3	5.3	-4.2	-3.0
Cc1ccc(SC(=O)c2c(C)noc2-c2cc(C)on2)cc1	-17.3	-92.2*	1.9	-8.0	-7.5
CC(CC(=O)Nc1ccc(Cl)c([N+](=O)[O-])c1)c1ccccc1 (centres undefined)	-29.7	-57.4*	3.7	-16.3	-6.9
CCCNC(=O)NS(=O)(=O)c1cnccc1Sc1ccc(Cl)c(Cl)c1	-16.1	-53.4*	1.9	9.9	0.5
COc1ccc(-n2nnnc2C(CCSC)N2CCN(C/C=C/c3ccccc3)CC2)cc1 (centres undefined)	nt	-126.9*	nt	-18.3	nt
CCCSc1nnc(N2C(=O)C(O)=C(C(=O)c3ccco3)C2c2ccccc2F)s1 (centres undefined)	-15.0	0.0	96.5*	6.0	-4.3
CC(CN1CCCCC1)OC(=O)c1ccc2c(c1)OCO2 (centres undefined)	-12.3	-15.4	2.5	-17.8	0.5
O=S(=O)(c1cccc(F)c1)N1CCC(Oc2ccc(-n3cnnn3)cc2)CC1	-30.2*	nt	11.1	-2.3	0.7
Cc1cccc(-c2nc3c4ccccc4nc(NCCc4ccccc4)n3n2)c1	7.1	nt	1.6	-7.2	-5.2
O=C(NCc1cccnc1)C1CC(c2ccc(F)cc2)=NO1 (centres undefined)	-30.5*	16.7	3.4	9.8	-6.0
CSc1cccc(NC(=S)NCCCN2CCN(c3ccc(F)cc3)CC2)c1	-76.2*	10.8	10.6	-7.8	-4.7
Cc1cccc(N/C(=N/S(=O)(=O)c2ccccc2)c2ccccc2)n1	10.5	-0.1	2.4	1.6	0.2
CCCc1ccc(C#N)c(SC2CC(=O)N(c3ccc(OC)cc3)C2=O)n1 (centres undefined)	-45.0*	4.3	12.7	0.2	-2.0
Cc1c(OC(=O)CNC(=O)OC(C)(C)C)ccc2c3c(c(=O)oc12)CCC3	-42.6*	16.5	4.4	-1.2	-9.7
Cc1c(C)n(C)c2ccc(C(=O)NCCCN3CCCCC3C)cc12 (centres undefined)	1.9	5.5	5.7	-9.0	1.4
SMILES	D1 antag	DRD3 antagonist	D1 ag	DRD3 agonist	D1 PAM
CCNC(=S)NNC(=O)c1cc(-c2ccc(OC)cc2)nc2ccccc12	-10.2	-6.3	-0.7	1.6	-6.9
CCN(c1ccccc1)S(=O)(=O)c1ccc(Cl)c(NC(=O)COC(=O)C2CC2C)c1 (centres undefined)	-31.1*	15.9	7.2	-0.7	-3.0
Cc1ccc(OCCC(=O)OCC(=O)Nc2ccc3c(c2)OCO3)cc1	-64.0*	16.2	3.6	-0.4	-6.0
CCc1ccc(C(=O)c2cn(CC(=O)NC3CCCCC3)c3nc(C)ccc3c2=O)cc1	9.7	nt	1.8	6.8	4.0
COc1ccc(CN2C[C@@H](CO)O[C@@H](n3cnc4c(NCCN(C)C)ncnc43)C2)cc1	nt	-16.3	nt	-25.9	nt
CC(C)(C)c1ccc(C(=O)N2CCN(C(=O)c3ccco3)CC2)cc1	-30.1*	12.1	5.1	4.9	-2.8
O=C(/C=C/c1ccccc1[N+](=O)[O-])NC1CCCC1	nt	12.5	1.2	0.4	-3.0
OC(CSc1ccc(F)cc1)CN1CCN(c2ccccc2)CC1 (centres undefined)	-24.2	-72.3*	3.1	14.1	-5.3
CCCc1cc(=O)oc2cc(C)cc(OCC(=O)NC3CCN(Cc4ccccc4)CC3)c12	-4.3	-27.8	-0.8	-19.6	9.4
FC(F)(F)c1cccc(N2CCN(Cc3ccoc3)CC2)c1	-29.9	-96.2*	2.1	-26.8	-6.0
O=C(Nc1ccn(CCCNCCN2CCOCC2)c(=O)n1)OCc1ccccc1	nt	-16.0	nt	-34.2	nt
Oc1c(C(c2ccccc2Cl)N2CCCC2)ccc2cccnc12 (centres undefined)	6.0	-52.9*	5.5	-7.4	3.4
COC(=O)c1cc(NC(=O)c2ccccc2F)cc(C(=O)OC)c1	-31.6*	-8.0	5.7	1.2	2.9
COc1ccc(C2CC(=O)c3cnc4c(-c5ccccc5)c(C)nn4c3C2)c(OC)c1 (centres undefined)	-3.2	nt	-0.2	0.3	-3.8
OCCN1CCN(CC(O)COc2ccc(-c3ccccc3)cc2)CC1 (centres undefined)	-23.7	-62.1*	5.3	2.5	-8.4
COc1ccc(CN2CCN(CCCc3ccccc3)CC2)c(OC)c1	5.3	nt	5.0	nt	-3.0
O=C(CSc1ncccn1)N(Cc1cccnc1)C(CCc1ccccc1)c1nc2ccccc2[nH]1 (centres undefined)	nt	-25.6	nt	1.8	nt
COc1ccc(Cl)cc1NC(=O)CSc1nc(=O)[nH]c2c1CCC2	-2.9	nt	6.4	-0.9	10.8
COc1cccc(NC(=O)CSc2nc3ccccc3cc2Cc2ccccc2)c1	-17.2	-52.3*	12.7	0.6	-5.8
CC(=O)c1ccc2c(c1)N(CCCN(C)C)c1ccccc1S2	nt	-107.7*	nt	-95.8	nt
CCCN(CCC)S(=O)(=O)c1ccc(C(=O)NNc2nc(-c3ccccc3)c3cc(Br)ccc3n2)cc1	-6.5	-2.7	0.1	-4.0	0.7
CC(C)(C)c1ccccc1OCCN1CCCC1	-1.0	-78.7*	3.9	-26.5	-2.9
O=C1/C(=C/c2ccncc2)CCC/C1=C\c1ccncc1	-21.4	-60.5*	3.7	-11.9	-4.5
CC(=O)c1cc2cccc(OC3(C)CCN(Cc4ccc5ccccc5c4)C3)c2o1 (centres undefined)	nt	-69.7*	nt	-16.0	nt
COc1ccc(C(=O)N[C@H](C(=O)NCc2ccc(C)cc2)C(C)C)cc1	23.0	-0.2	2.8	2.4	-9.3
O=C(C1=NN(c2ccccc2)C2C(=O)N(c3cccc(Cl)c3)C(=O)C12)c1ccccc1 (centres undefined)	14.6	10.2	104.2*	8.2	-0.7
